About 83,000 compounds went through this panel and 20% of them were active in at least one assay; those are over-represented in the sample as a whole.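 48-hour exposure, single concentration, 96-well plates; percent growth endpoint where 0 means no net growth. Active: below 10.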 The source made the active and inactive calls.
Experiments:
Assay in all cases: NCI-60 one-dose screen, 48 h (100 = growth as untreated, 0 = no growth, -100 = all killed)
Details in all cases: 10 µM unless noted
SK-MEL-2 melanoma = system: SK-MEL-2 melanoma
EKVX NSCLC = system: EKVX NSCLC
SN12C renal = system: SN12C renal
UO-31 renal = system: UO-31 renal
TK-10 renal = system: TK-10 renal
ACHN renal = system: ACHN renal
CAKI-1 renal = system: CAKI-1 renal
A498 renal = system: A498 renal
CCRF-CEM leukemia = system: CCRF-CEM leukemia
MOLT-4 leukemia = system: MOLT-4 leukemia
SR leukemia = system: SR leukemia
RPMI-8226 leukemia = system: RPMI-8226 leukemia
OVCAR-8 ovarian = system: OVCAR-8 ovarian
OVCAR-5 ovarian = system: OVCAR-5 ovarian
OVCAR-4 ovarian = system: OVCAR-4 ovarian
SK-OV-3 ovarian = system: SK-OV-3 ovarian
IGROV1 ovarian = system: IGROV1 ovarian
OVCAR-3 ovarian = system: OVCAR-3 ovarian
HS 578T breast = system: HS 578T breast
NCI/ADR-RES ovarian = system: NCI/ADR-RES ovarian

Measured: growth

CCN1CCN(c2nc(NNC(=O)c3ccc(OC)cc3)nc(N3CCN(C(c4ccccc4)c4ccccc4)CC3)n2)CC1
inactive: SK-MEL-2 melanoma 78% | EKVX NSCLC 82.6% | SN12C renal 45.7% | UO-31 renal 61.2% | TK-10 renal 49.5% | ACHN renal 34% | CAKI-1 renal 24% | A498 renal 60.1% | CCRF-CEM leukemia 43.8% | MOLT-4 leukemia 16.3% | RPMI-8226 leukemia 12.3% | OVCAR-8 ovarian 63.1% | OVCAR-5 ovarian 106% | OVCAR-4 ovarian 49.1% | SK-OV-3 ovarian 48.3% | IGROV1 ovarian 72.3% | OVCAR-3 ovarian 11.7% | HS 578T breast 46.2% | NCI/ADR-RES ovarian 73.4%
active: SR leukemia -8.03%

COc1ccc(C(=O)/C=C/Nc2cc(-c3ccccc3)nn2-c2ccccc2)cc1
inactive: SK-MEL-2 melanoma 101% | EKVX NSCLC 89.4% | SN12C renal 94.5% | UO-31 renal 79.3% | TK-10 renal 84.2% | ACHN renal 99% | CAKI-1 renal 94.3% | A498 renal 78% | CCRF-CEM leukemia 84.2% | MOLT-4 leukemia 85.4% | SR leukemia 99.3% | RPMI-8226 leukemia 94.9% | OVCAR-8 ovarian 95.9% | OVCAR-5 ovarian 94.2% | OVCAR-4 ovarian 98.7% | SK-OV-3 ovarian 97.6% | IGROV1 ovarian 97.8% | OVCAR-3 ovarian 109% | HS 578T breast 107% | NCI/ADR-RES ovarian 93.2%

CN(C)c1ccc(/C=C/C2=[N+](C)c3ccccc3C2(C)C)cc1
active: SN12C renal -9.66% | MOLT-4 leukemia -6.54% | SR leukemia 6.36% | RPMI-8226 leukemia -20.3% | SK-OV-3 ovarian 4.03%
inactive: SK-MEL-2 melanoma 16.4% | EKVX NSCLC 22.6% | UO-31 renal 19.4% | TK-10 renal 30.4% | ACHN renal 14% | CAKI-1 renal 29.3% | A498 renal 66.6% | CCRF-CEM leukemia 11.9% | OVCAR-8 ovarian 14.8% | OVCAR-5 ovarian 35.6% | OVCAR-4 ovarian 31.2% | IGROV1 ovarian 34.7% | OVCAR-3 ovarian 10% | HS 578T breast 43.3% | NCI/ADR-RES ovarian 77.8%

COc1ccc(N2C(=O)/C(=C/C(Cl)=C/c3ccc([N+](=O)[O-])cc3)SC2=S)cc1
inactive: SK-MEL-2 melanoma 37.4% | A498 renal 63.2% | OVCAR-5 ovarian 10% | OVCAR-4 ovarian 10.4% | SK-OV-3 ovarian 40.8% | HS 578T breast 26.3%
active: EKVX NSCLC -3.04% | SN12C renal -3.33% | UO-31 renal -97.7% | TK-10 renal -26.7% | ACHN renal -68% | CAKI-1 renal 0.845% | CCRF-CEM leukemia 0.216% | MOLT-4 leukemia 2.36% | SR leukemia -6.82% | RPMI-8226 leukemia -9.98% | OVCAR-8 ovarian 6.6% | IGROV1 ovarian -52.7% | OVCAR-3 ovarian -57.6% | NCI/ADR-RES ovarian 8.97%

CN(C)c1ccc(Cc2cc(-c3ccccc3)nn(C/C(=N/O)c3ccccc3)c2=O)cc1
active: A498 renal -3.2%
inactive: SK-MEL-2 melanoma 67.9% | EKVX NSCLC 49.5% | SN12C renal 17.9% | UO-31 renal 36.1% | TK-10 renal 84.5% | ACHN renal 52.8% | CAKI-1 renal 53.6% | CCRF-CEM leukemia 46.6% | MOLT-4 leukemia 35.1% | SR leukemia 46.3% | RPMI-8226 leukemia 28.2% | OVCAR-8 ovarian 57.2% | OVCAR-5 ovarian 89.7% | OVCAR-4 ovarian 55.1% | SK-OV-3 ovarian 94.6% | IGROV1 ovarian 68.5% | OVCAR-3 ovarian 56.2% | HS 578T breast 83.1% | NCI/ADR-RES ovarian 44.1%

COc1cccc(-c2nn(-c3ccccc3)cc2-c2ccnc(-c3cccnc3)c2)c1
inactive: SK-MEL-2 melanoma 87.4% | EKVX NSCLC 93.3% | SN12C renal 101% | UO-31 renal 62.1% | TK-10 renal 104% | ACHN renal 92.6% | CAKI-1 renal 102% | A498 renal 98.6% | CCRF-CEM leukemia 99% | MOLT-4 leukemia 88.1% | SR leukemia 74.9% | RPMI-8226 leukemia 67.7% | OVCAR-8 ovarian 105% | OVCAR-5 ovarian 95.9% | OVCAR-4 ovarian 82.7% | SK-OV-3 ovarian 104% | IGROV1 ovarian 94.8% | OVCAR-3 ovarian 96.8% | HS 578T breast 120% | NCI/ADR-RES ovarian 90.6%

C#CC(F)(F)[C@]1(O)CCC2C3CCC4=CC(=O)CCC4=C3[C@@H](c3ccc(N(C)C)cc3)C[C@@]21C (stereo not given in full)
inactive: SK-MEL-2 melanoma 91.8% | EKVX NSCLC 90.4% | SN12C renal 104% | UO-31 renal 76.3% | TK-10 renal 89.7% | ACHN renal 99.4% | CAKI-1 renal 86.4% | A498 renal 87.9% | CCRF-CEM leukemia 56.7% | MOLT-4 leukemia 75.4% | SR leukemia 63.8% | RPMI-8226 leukemia 74.6% | OVCAR-8 ovarian 86.7% | OVCAR-5 ovarian 119% | OVCAR-4 ovarian 88.4% | SK-OV-3 ovarian 87.8% | IGROV1 ovarian 99% | OVCAR-3 ovarian 95.1% | HS 578T breast 89.1% | NCI/ADR-RES ovarian 94.6%

CNC(=O)c1cc(Oc2cccc3nc(NC(=O)Nc4ccc(F)cc4F)ccc23)ccn1
inactive: SK-MEL-2 melanoma 71% | SN12C renal 10.6% | UO-31 renal 10.4% | ACHN renal 33.6% | CAKI-1 renal 72.7% | A498 renal 68.1% | CCRF-CEM leukemia 49.7% | MOLT-4 leukemia 53.6% | SR leukemia 18% | RPMI-8226 leukemia 30.4% | OVCAR-8 ovarian 13.9% | OVCAR-5 ovarian 70.3% | SK-OV-3 ovarian 35.3% | IGROV1 ovarian 35% | NCI/ADR-RES ovarian 22.5%
active: EKVX NSCLC -0.932% | TK-10 renal -37.7% | OVCAR-4 ovarian -63.4% | OVCAR-3 ovarian 0.213% | HS 578T breast 5.37%

CC(C)=CC(=O)C1C(=O)c2ccccc2C1=O
inactive: SK-MEL-2 melanoma 102% | EKVX NSCLC 99.4% | SN12C renal 95.1% | UO-31 renal 92.3% | TK-10 renal 108% | ACHN renal 97.1% | CAKI-1 renal 81% | A498 renal 87.6% | CCRF-CEM leukemia 98.1% | MOLT-4 leukemia 103% | SR leukemia 91.3% | RPMI-8226 leukemia 103% | OVCAR-8 ovarian 97.8% | OVCAR-5 ovarian 97.3% | OVCAR-4 ovarian 102% | SK-OV-3 ovarian 90.4% | IGROV1 ovarian 70.5% | OVCAR-3 ovarian 95.7% | HS 578T breast 102% | NCI/ADR-RES ovarian 108%

C=CN(C(=O)N1CCN(c2cc3c(cc2F)c(=O)c(C(=O)O)cn3C2CC2)CC1)c1nc(-c2ccc(C)cc2)cs1
active: SN12C renal 8.99% | A498 renal -4.05% | CCRF-CEM leukemia 4.64% | RPMI-8226 leukemia 7.02% | SK-OV-3 ovarian -5.97% | OVCAR-3 ovarian 5.61%
inactive: SK-MEL-2 melanoma 35.2% | EKVX NSCLC 24.2% | UO-31 renal 13.4% | TK-10 renal 42.3% | ACHN renal 27.7% | CAKI-1 renal 20.9% | MOLT-4 leukemia 13.9% | SR leukemia 13.7% | OVCAR-8 ovarian 14.1% | OVCAR-5 ovarian 38.5% | OVCAR-4 ovarian 23.3% | IGROV1 ovarian 22.4% | HS 578T breast 13.8% | NCI/ADR-RES ovarian 44.9%

Nc1cc(-c2ccc(Cl)cc2)nn1-c1nc(-c2ccc(Br)cc2)cs1
inactive: SK-MEL-2 melanoma 96.9% | EKVX NSCLC 93.6% | SN12C renal 97.7% | UO-31 renal 93.4% | TK-10 renal 96.4% | ACHN renal 101% | CAKI-1 renal 97.8% | A498 renal 91.7% | CCRF-CEM leukemia 104% | MOLT-4 leukemia 103% | SR leukemia 91.3% | RPMI-8226 leukemia 100% | OVCAR-8 ovarian 103% | OVCAR-5 ovarian 93.7% | OVCAR-4 ovarian 103% | SK-OV-3 ovarian 92.4% | IGROV1 ovarian 99.9% | OVCAR-3 ovarian 106% | HS 578T breast 98% | NCI/ADR-RES ovarian 105%

COc1cccc2cc(N(C)c3nc(C)nc4c3CCC4)ccc12
active: A498 renal -11.4% | SR leukemia 9.67% | OVCAR-3 ovarian -18.1%
inactive: SK-MEL-2 melanoma 41% | EKVX NSCLC 56.1% | SN12C renal 17.2% | UO-31 renal 38.7% | TK-10 renal 58% | ACHN renal 27.3% | CAKI-1 renal 18.4% | CCRF-CEM leukemia 15.2% | MOLT-4 leukemia 14.8% | RPMI-8226 leukemia 29.2% | OVCAR-8 ovarian 10.5% | OVCAR-5 ovarian 52.2% | OVCAR-4 ovarian 47.1% | SK-OV-3 ovarian 19.5% | IGROV1 ovarian 24.2% | HS 578T breast 17.9% | NCI/ADR-RES ovarian 12.6%

C#Cc1ccc(NC(=O)Cc2ccc(/C=C/C(=O)c3nccn3C)cc2)cc1
inactive: SK-MEL-2 melanoma 103% | EKVX NSCLC 78.4% | SN12C renal 68% | UO-31 renal 58.7% | TK-10 renal 94.9% | ACHN renal 96.5% | CAKI-1 renal 47.7% | A498 renal 105% | CCRF-CEM leukemia 21.4% | MOLT-4 leukemia 40.8% | SR leukemia 20.8% | RPMI-8226 leukemia 19.2% | OVCAR-8 ovarian 26.2% | OVCAR-5 ovarian 105% | OVCAR-4 ovarian 69.9% | SK-OV-3 ovarian 109% | IGROV1 ovarian 52.8% | OVCAR-3 ovarian 12% | HS 578T breast 35.7% | NCI/ADR-RES ovarian 34.5%

CSc1nc(CC(C)C)c(C#N)c(=O)n1C
inactive: SK-MEL-2 melanoma 85.8% | EKVX NSCLC 64.3% | SN12C renal 29.1% | UO-31 renal 38.9% | TK-10 renal 34.2% | ACHN renal 55.6% | CAKI-1 renal 56.8% | A498 renal 47% | CCRF-CEM leukemia 49.2% | MOLT-4 leukemia 46.1% | SR leukemia 47.4% | RPMI-8226 leukemia 64.5% | OVCAR-8 ovarian 77.1% | OVCAR-5 ovarian 74.7% | OVCAR-4 ovarian 52.4% | SK-OV-3 ovarian 87.7% | IGROV1 ovarian 71.8% | OVCAR-3 ovarian 61.3% | HS 578T breast 58.4% | NCI/ADR-RES ovarian 72.5%

COc1ccc(Cn2cc(C(=O)N=Nc3c(O)[nH]c4ccc(Br)cc34)nn2)cc1
inactive: SK-MEL-2 melanoma 98.1% | EKVX NSCLC 106% | SN12C renal 102% | UO-31 renal 91.5% | TK-10 renal 97.6% | ACHN renal 110% | CAKI-1 renal 97.7% | A498 renal 97.1% | CCRF-CEM leukemia 92.5% | MOLT-4 leukemia 80.6% | SR leukemia 77.5% | RPMI-8226 leukemia 100% | OVCAR-8 ovarian 99.2% | OVCAR-5 ovarian 106% | OVCAR-4 ovarian 105% | SK-OV-3 ovarian 108% | IGROV1 ovarian 105% | OVCAR-3 ovarian 112% | HS 578T breast 114% | NCI/ADR-RES ovarian 103%
